The values below come from PubChem BioAssay (NCI).

The panel holds about 83,000 compounds, 20% with a hit somewhere; the sample as a whole holds those more often.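 Assay: single dose, 48 h. Readout: percent growth (0 = no net growth; negative = cell death). Active: <10.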 A number with no mark means an inactive call. Calls of active or inactive are those of the source.

One assay has as its system IGROV1 ovarian. Description: NCI-60 one-dose screen, 48 h (100 = growth as untreated, 0 = no growth, -100 = all killed). The following applies: 10 µM unless noted.
Consider `O=C(C[n+]1ccnc2ccccc21)c1ccc(O)c(O)c1`, for which the growth is 51.4%.

As for `Cn1ccnc1C(=O)/C=C/c1ccc(C(=O)Nc2ccc(NC(=O)CCNC(=O)c3csc(Br)n3)cc2)cc1`, the growth was 41.7%. Same read-out and setting: for `COc1ccc(Oc2ccc(C3CC(c4cc(OC)c(OC)c(OC)c4)=NN3C(C)=O)cc2)cc1` (stereo unspecified) the value was 19.7%; for `O=C1/C(=C/c2ccccc2[N+](=O)[O-])Oc2ccc(O)cc21`, 33.5%.

As to `C#C[C@]1(O)CC[C@H]2[C@@H]3CC=C4c5sc(C6CC6)nc5CC[C@]4(C)[C@H]3CC[C@@]21C`, the growth was 97.9%. Still for that read-out and setting: for `Cc1ccc(S(=O)(=O)N/N=C/c2cn(-c3ccc(F)cc3)nc2-c2ccc(S(C)(=O)=O)cc2)cc1` the value was 99.7%.

Take `C#C[C@]1(O)CC[C@H]2[C@@H]3CC=C4c5sc(-c6ccccn6)nc5CC[C@]4(C)[C@H]3CC[C@@]21C`: the growth was 88.9%.

`CCOC(=O)c1c(NC(=O)c2cccc(C(F)(F)F)c2)sc2c(CN3CCN(C)CC3)c(O)ccc12`: the growth is -86.1% (active). As to `CCOC(=O)Nc1ccc(-c2nc(-c3cccc(O)c3)c(-c3ccnc(Br)c3)[nH]2)cc1`, the growth was 33%.

Turning to `COc1ccc(NS(=O)(=O)c2ccc(-c3cnc(C4CC4)o3)cc2)cc1Cl`, the growth is 41.4%.

Consider `O=S(=O)(Nc1ccc(I)c(Cl)c1)c1ccc(-c2cnc(C3CC3)o2)cc1`, for which the growth was 36.3%. Still for that read-out and setting: for `O=S(=O)(Nc1ccc2c(c1)OC(F)(F)O2)c1ccc(-c2cnc(C3CC3)o2)cc1` the value was 42.8%. On to `O=C(CN1CCN(c2cc(=O)n(-c3ccccc3)c3ccccc23)CC1)Nc1ccc([N+](=O)[O-])cc1`, for which the growth was 84.3%. The same measure, in the same setting: next, `CN(c1ccc(Cl)cc1)S(=O)(=O)c1ccc(-c2cnc(C3CC3)o2)cc1`: 28.8%.

In the case of `O=C(/C=C/c1cn(-c2ccccc2)nc1-c1ccc(Cl)cc1)c1cc2ccccc2oc1=O`, the growth is 35.4%. With `O=C1C[C@@H](c2ccccc2)Oc2c(Cc3ccccc3O)c(O)c(Cc3cc(Cc4cc(Cc5ccccc5O)ccc4O)ccc3O)c(O)c21`, the growth was 82.6%. Still for that read-out and setting: for `CCC(CC)N1C(=O)/C(=c2\sc3n(c2=O)C2C(NN=3)N(CC)C(=O)N2CC)c2ccccc21` (stereo unspecified) the value was 23%; for `COC(=O)Nc1ccc(-c2nc(-c3cccc(O)c3)c(-c3ccnc(Br)c3)[nH]2)cc1`, 65.7%. Still for that read-out and setting: next, `CC(=O)Nc1ccc(NC(=O)Nc2cccc(-c3nc(-c4ccc(NC(=O)c5cccs5)cc4Cl)no3)c2)cc1C(F)(F)F`: -57.6% (active). Still for that read-out and setting: next, `O=S(=O)(Nc1cc(Cl)cc(Cl)c1)c1ccc(-c2cnc(C3CC3)o2)cc1`: 40.7%. Regarding `CC(=O)Nc1ccc(NC(=O)Nc2cccc(-c3nc(-c4ccc(NC(=O)c5cccnc5)cc4Cl)no3)c2)cc1C(F)(F)F`, the growth is -54% (active). With `O=C(Nc1cccc(-c2nc(-c3ccc(NC(=O)c4cccs4)cc3Cl)no2)c1)Nc1ccc(NC(=O)C2CC2)c(C(F)(F)F)c1`, the growth was -40.4% (active). For the molecule `CN1C(=O)N(C)C2Nn3c(s/c(=C\c4ccccn4)c3=O)=NC21` (stereo unspecified), the growth was 98.3%.

The subject of a further assay is OVCAR-3 ovarian. The assay is described as above. The following applies: 10 µM unless noted.
Consider `CCC(=O)Nc1ccc(-c2nc(-c3cccc(O)c3)c(-c3ccnc(Br)c3)[nH]2)cc1`, for which the growth is 67.5%.

As to `NC(=O)c1c(NC(=O)c2cccc(OC(F)(F)F)c2)sc2c1CCC(=O)C2`, the growth is 67.2%. As to `COc1cc(C2=NN(C(C)=O)C(c3ccc(N4CCOCC4)cc3)C2)cc(OC)c1OC` (stereo unspecified), the growth was 120%.

`CCC(=O)Nc1cc(Nc2cc(NC3CC3)n3ncc(C#N)c3n2)ccc1C`: the growth is 26.2%. For the molecule `O=C(CSc1ccc(-c2nc3ccccc3[nH]2)cn1)N1CCN(c2ccccc2F)CC1`, the growth is 50.7%. On the same count and under the same terms, next, `NCCN1CCN(c2nc(-c3ccccc3)nc3nc(-c4ccccc4)oc23)CC1`: -78.6% (active).

Take `CCN(CC)Cc1c(-c2cccc(OC(F)(F)F)c2)[nH]c2ccc(N3CCCC3)cc2c1=O`: the growth was 104%. In the case of `C#C[C@]1(O)CC[C@H]2[C@@H]3CC=C4c5sc(-c6ccc(OC)cc6)nc5CC[C@]4(C)[C@H]3CC[C@@]21C`, the growth is 83.2%. Same read-out and setting: next, `C#C[C@]1(O)CC[C@H]2[C@@H]3CC=C4c5sc(Nc6cc(OC)ccc6OC)nc5CC[C@]4(C)[C@H]3CC[C@@]21C`: 59.2%. On the same count and under the same terms, next, `O=C(Nc1cccc(-c2nc(-c3ccc(NC(=O)c4cccnc4)cc3Cl)no2)c1)Nc1ccc(NC(=O)C2CC2)c(C(F)(F)F)c1`: -74.7% (active); `O=C(Nc1ccc(-c2nc(-c3cccc(O)c3)c(-c3ccnc(Br)c3)[nH]2)cc1)c1ccccc1`: 31.6%.

As for `COc1ccccc1N1CCN(C2=NN=C(c3cccc(Cl)c3)c3ccccc3C2)CC1`, the growth is -31.2% (active).

In the case of `O=C(NNc1nc2cc(F)c(F)cc2n2cccc12)c1ncccn1`, the growth was 20.8%. The same measure, in the same setting: for `O=C(CN1C(=O)CSC1=O)Nc1ccc(C(=O)/C=C/c2cc3ccccc3nc2Cl)cc1` the value was 87.4%; for `O=C(C[n+]1ccnc2ccccc21)c1ccc(O)c(O)c1`, 21.7%. Same read-out and setting: for `Cn1ccnc1C(=O)/C=C/c1ccc(C(=O)Nc2ccc(NC(=O)CCNC(=O)c3csc(Br)n3)cc2)cc1` the value was 15.5%. `COc1ccc(Oc2ccc(C3CC(c4cc(OC)c(OC)c(OC)c4)=NN3C(C)=O)cc2)cc1` (stereo unspecified): the growth was 25.1%. As for `O=C1/C(=C/c2ccccc2[N+](=O)[O-])Oc2ccc(O)cc21`, the growth was -18.9% (active). On the same count and under the same terms, for `O=c1c2ccccc2nc(COc2ccccc2)n1/N=C/C=C/c1ccccc1` the value was 103%. Turning to `C#C[C@]1(O)CC[C@H]2[C@@H]3CC=C4c5sc(C6CC6)nc5CC[C@]4(C)[C@H]3CC[C@@]21C`, the growth was 89.2%. With `Cc1ccc(S(=O)(=O)N/N=C/c2cn(-c3ccc(F)cc3)nc2-c2ccc(S(C)(=O)=O)cc2)cc1`, the growth was 109%.

Take `C#C[C@]1(O)CC[C@H]2[C@@H]3CC=C4c5sc(-c6ccccn6)nc5CC[C@]4(C)[C@H]3CC[C@@]21C`: the growth is 88%.

For the molecule `CCOC(=O)c1c(NC(=O)c2cccc(C(F)(F)F)c2)sc2c(CN3CCN(C)CC3)c(O)ccc12`, the growth is 65.6%. On the same count and under the same terms, next, `CCOC(=O)Nc1ccc(-c2nc(-c3cccc(O)c3)c(-c3ccnc(Br)c3)[nH]2)cc1`: 14.6%. Still for that read-out and setting: for `COc1ccc(NS(=O)(=O)c2ccc(-c3cnc(C4CC4)o3)cc2)cc1Cl` the value was 15.5%; for `O=S(=O)(Nc1ccc(I)c(Cl)c1)c1ccc(-c2cnc(C3CC3)o2)cc1`, -9.98% (active). As for `O=S(=O)(Nc1ccc2c(c1)OC(F)(F)O2)c1ccc(-c2cnc(C3CC3)o2)cc1`, the growth was 20.3%. On to `O=C(CN1CCN(c2cc(=O)n(-c3ccccc3)c3ccccc23)CC1)Nc1ccc([N+](=O)[O-])cc1`, for which the growth is 90.9%.

As to `CN(c1ccc(Cl)cc1)S(=O)(=O)c1ccc(-c2cnc(C3CC3)o2)cc1`, the growth is 9.18% (active). Still for that read-out and setting: next, `O=C(/C=C/c1cn(-c2ccccc2)nc1-c1ccc(Cl)cc1)c1cc2ccccc2oc1=O`: 82.8%; `O=C1C[C@@H](c2ccccc2)Oc2c(Cc3ccccc3O)c(O)c(Cc3cc(Cc4cc(Cc5ccccc5O)ccc4O)ccc3O)c(O)c21`: 96.4%; `CCC(CC)N1C(=O)/C(=c2\sc3n(c2=O)C2C(NN=3)N(CC)C(=O)N2CC)c2ccccc21` (stereo unspecified): 7.62% (active). Regarding `COC(=O)Nc1ccc(-c2nc(-c3cccc(O)c3)c(-c3ccnc(Br)c3)[nH]2)cc1`, the growth is 50.8%. Same read-out and setting: for `CC(=O)Nc1ccc(NC(=O)Nc2cccc(-c3nc(-c4ccc(NC(=O)c5cccs5)cc4Cl)no3)c2)cc1C(F)(F)F` the value was -63.4% (active); for `O=S(=O)(Nc1cc(Cl)cc(Cl)c1)c1ccc(-c2cnc(C3CC3)o2)cc1`, 17.2%; for `CC(=O)Nc1ccc(NC(=O)Nc2cccc(-c3nc(-c4ccc(NC(=O)c5cccnc5)cc4Cl)no3)c2)cc1C(F)(F)F`, -63.7% (active). On to `O=C(Nc1cccc(-c2nc(-c3ccc(NC(=O)c4cccs4)cc3Cl)no2)c1)Nc1ccc(NC(=O)C2CC2)c(C(F)(F)F)c1`, for which the growth is -54.2% (active). On the same count and under the same terms, for `CN1C(=O)N(C)C2Nn3c(s/c(=C\c4ccccn4)c3=O)=NC21` (stereo unspecified) the value was 106%.
